IL1B cytotox = cytotoxicity in IL-1B stimulated HUVEC, primary screen, cytotoxicity control for IL-1B NFkB translocation project, imaging, Hoechst nuclear count, IL-1B stimulus; 94,000 tested, 0.41% active; cell count reduction, % at 2 µM; HUVEC cell count loss; AID 845, 2007;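 active = cell count reduction more than 3 SD above the screen-wide mean, cut at about 70% in these data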;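 note: normalized per plate to untreated control cells as the no-loss baseline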
IL1B NFkB inh = inhibitors of IL-1B driven NFkB p65 nuclear import, primary screen, imaging, HUVEC, IL-1B stimulus, high-content imaging | HUVEC IL-1B NFkB p65 nuclear translocation imaging | inhibition, % at 2 µM | 94,000 tested, 0.43% active;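 active = inhibition above about 30% together with a positive call from visual inspection of the well image, limit read from the data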;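 note: nuclear over cytoplasmic p65 intensity ratio measured by imaging; 0% = IL-1B stimulated DMSO wells and 100% = unstimulated DMSO wells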
ERa SRC1 pot = enhancers of ERα–SRC-1 coactivator binding, primary screen, biochemical, TR-FRET, ERα LBD, low estradiol; TR-FRET ERalpha-LBD/SRC-Cy5 coactivator binding, 2 h; 100 = basal binding, no effect; coactivator binding (% of control), % at 25.6 µM; 86,000 tested, 1.3% active; in the data active = activity above about 200%;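 note: binding measured in presence of low estradiol as agonist stimulus; 0% = peptide alone without receptor and 100% = receptor with peptide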
Target sequence (P03372 whole entry, looked up, the tested form may be a part): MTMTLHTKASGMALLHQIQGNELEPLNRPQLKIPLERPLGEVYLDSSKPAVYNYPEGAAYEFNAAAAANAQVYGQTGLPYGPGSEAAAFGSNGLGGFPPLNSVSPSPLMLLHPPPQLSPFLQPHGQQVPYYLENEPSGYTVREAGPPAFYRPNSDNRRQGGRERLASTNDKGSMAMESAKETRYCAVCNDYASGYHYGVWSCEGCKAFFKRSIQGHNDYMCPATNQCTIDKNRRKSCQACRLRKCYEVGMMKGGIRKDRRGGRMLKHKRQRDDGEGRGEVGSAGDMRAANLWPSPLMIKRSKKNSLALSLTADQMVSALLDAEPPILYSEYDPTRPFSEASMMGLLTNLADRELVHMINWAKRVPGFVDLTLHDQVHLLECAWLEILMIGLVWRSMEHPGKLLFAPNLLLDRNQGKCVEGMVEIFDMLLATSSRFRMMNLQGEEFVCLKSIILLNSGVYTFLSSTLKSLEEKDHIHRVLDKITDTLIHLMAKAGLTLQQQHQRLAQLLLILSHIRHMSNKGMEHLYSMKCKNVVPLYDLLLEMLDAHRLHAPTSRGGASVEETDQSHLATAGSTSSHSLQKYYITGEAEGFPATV
ERa coact inh = ERα–SRC-1 coactivator interaction inhibitors, primary screen, biochemical, TR-FRET, ERα LBD, estradiol-bound; inhibition, % at 25.6 µM; TR-FRET ER-alpha LBD / SRC-1 peptide; 86,000 tested, 1.7% active; Estrogen receptor (Homo sapiens), P03372; in the data active = inhibition above about 50%;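 note: 0% = receptor plus peptide control and 100% = peptide only without receptor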
IL1B NFkB pot = enhancers of NFkB p65 translocation in HUVEC – imaging, IL-1B stimulus, high-content imaging, primary screen | HUVEC IL-1B NFkB p65 nuclear translocation imaging | activation, % at 2 µM | 94,000 tested, 0.3% active;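 active = activation above 40%, about the mean plus 3 SD, also judged a hit on visual image review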;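 note: percent activation is computed from the nuclear over cytoplasmic p65 intensity ratio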
ERb coact inh = inhibitors of ERβ-SRC1 coactivator interaction, primary screen, biochemical, TR-FRET, ERβ LBD, SRC-1 peptide. 86,000 tested, 1.3% active. TR-FRET ER-beta LBD / SRC1-Cy5 peptide binding; receptor agonist-loaded with 1 µM estradiol. AID 633, 2007. Estrogen receptor beta (Homo sapiens), Q92731. inhibition, % at 25.6 µM;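 active = compounds whose percent inhibition of the receptor-coactivator binding signal exceeds about 50% in the single-dose screen, limit read from the data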;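 note: 0% = receptor plus peptide wells without compound and 100% = peptide-only wells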
* hit, by the source's call; x = not tested or not shown; [ ] = another dose, or the depositor's remark. Shown are actives, neighbours in structure and some others; about 3.6% of the full set was active somewhere.

SMILES	IL1B cytotox	IL1B NFkB inh	ERa SRC1 pot	ERa coact inh	IL1B NFkB pot	ERb coact inh
COC(=O)c1c(NC(=O)c2nc3ccccc3s2)sc2c1CCN(C(C)=O)C2	6	-16	129	-1	16	5
COc1ccc(NC(=O)CSc2nnc(C3CCCCC3)n2-c2ccccc2)cc1	55	81*	103	-3	-81	1
O=C(NC1CC2CCC(C1)N2C(=O)NCc1ccccc1)NC12CC3CC(CC(C3)C1)C2 (stereo unspecified)	-7	6	x	x	-6	x
CCOC(=O)C(C)(C)Sc1nc2c(cnn2-c2ccc(Cl)cc2)c(=O)[nH]1	29	2	111	-15	-2	-3
O=C(Nc1ccc2nc(-c3ccc(Br)o3)[nH]c2c1)c1cccs1	84*	99*	62	20	-99	39
CCc1nc2scc(-c3cccs3)c2c(=O)o1	8	45*	89	14	-45	11
O=C(CSc1nc2c(sc3ccccc32)c(=O)n1Cc1ccco1)NCC1CCCO1 (stereo unspecified)	-6	-2	279*[fluorescence artefact?]	12	2	39
Cc1nn(-c2ccccc2)c(C)c1NC(=O)c1cccs1	4	7	93	-3	-7	-10
CCc1nnc2n1N=C(c1ccc(OC)cc1)CS2	-8	4	121	-1	-4	2
COc1ccc(C(N)CCc2ccc(C)o2)cc1 (stereo unspecified)	33	-4	19	95*[fluorescence artefact?]	4	74*
CCN(CC)S(=O)(=O)c1ccc(NC(=O)CCC2CCCCC2)cc1	-8	-3	x	x	3	x
CCN1CCN(c2nc(-c3ccncc3)nc3ccccc23)CC1	-5	10	96	0	-10	-6
COCCNS(=O)(=O)c1ccc(C2CNC(=O)C2)cc1 (stereo unspecified)	2	-16	103	-2	16	-14
O=C1c2ccccc2C(=O)C1c1ccc2ccccc2n1	x	x	217*[fluorescence artefact?]	52*[fluorescence artefact?]	x	34
CCN1C(=O)/C(=c2\o/c(=C3\C=Cc4ccccc4N3CC)c(=O)n2CC)SC1=S	-26	-8	18	77*[fluorescence artefact?]	8	36
O=C(NC1(C(F)(F)F)NC(=O)N(c2ccc(F)c(Cl)c2)C1=O)c1ccncc1 (stereo unspecified)	88*	-1	x	x	-96	x
CCn1c(SCC(=O)NCC(=O)Nc2ccc(F)cc2)nnc1-c1cccs1	10	-4	103	-9	4	1
O=C(NCc1ccco1)c1c2c(nc3ccccc13)CCC2	x	x	21	93*[fluorescence artefact?]	x	92*[fluorescence artefact?]
Cc1ccc(NC(=O)c2nnn(-c3cc(C)cc(C)c3)c2N)cc1	-18	-8	119	22	8	-7
COc1ccc(-c2cc3nnc(-c4ccccc4)nc3s2)cc1	6	-9	129	63*[fluorescence artefact?]	9	66*[fluorescence artefact?]
CN(C)c1ccc(/C=C/C(O)=C2/C(=O)N(C)C3(C)CC2c2ccccc2O3)cc1 (stereo unspecified)	-114	-10	27	74*[fluorescence artefact?]	10	60*[fluorescence artefact?]
COc1ccc(NC(=O)Nc2ccc(N(C)C)cc2)cc1	-22	-2	75	28	2	52*[fluorescence artefact?]
NC(=O)c1oc2ccccc2c1NC(=O)c1nc2ccccc2s1	-36	7	493*	22	-7	26
CC(=O)Nc1nonc1-c1nc2ccccc2n1N(C(C)=O)C(C)=O	-1	-17	22	86*[fluorescence artefact?]	17	76*
COC(=O)CSc1nnc(-c2ccc(S(=O)(=O)NCc3cccs3)cc2)o1	-20	-45	90	17	45*	13
SMILES	IL1B cytotox	IL1B NFkB inh	ERa SRC1 pot	ERa coact inh	IL1B NFkB pot	ERb coact inh
COc1ccc(Cc2nnc(NC(=O)CSc3ccccc3)s2)cc1	23	1	x	x	-1	x
Cc1cc(C)n(-c2ccc(C(=O)C(C#N)c3nc4ccccc4n3C)cc2)n1 (stereo unspecified)	8	-6	112	10	6	2
Cc1cc(C)n2c(SCc3ccccc3Cl)nnc2n1	27	31*	112	-1	-31	22
COc1ccc(Cn2c(=O)[nH]c3cc(C(=O)NCc4ccc5c(c4)OCO5)ccc3c2=O)cc1	-123	-8	131	51*	8	23
Cc1nc2ccc3nc(NC(=O)C4COc5ccccc5O4)sc3c2s1 (stereo unspecified)	x	x	279*	5	x	15
O=c1[nH]c(SCc2ccc(F)cc2)nc2c1cnn2-c1ccc(F)cc1	-44	-1	93	25	1	15
CCOC(=O)c1ccc(NC(=O)CSc2nnc(CNc3ccc(OC)cc3)n2C)cc1	-38	20	93	52*	-20	35
Clc1ccc2c(c1)C(c1cccs1)=NNC(c1cccnc1)=N2	-23	-14	x	x	14	x
N#CCCN1CCn2c1nc1ccccc12	x	x	200*	-10	x	-9
O=C(CSc1nnc(CNc2ccc(Cl)cc2)o1)Nc1nc2c(s1)CCCC2	x	x	115	4	x	23
Cc1ncc(CCl)c2c1OC(C)(C)OC2	39	18	99	-35	-18	-28
Cc1ccc2c(c1)[nH]c1c(N3CCN(Cc4ccc5c(c4)OCO5)CC3)ncnc12	x	x	86	0	x	-1
O=c1[nH]c2cc3c(cc2cc1CN(CCO)S(=O)(=O)c1ccccc1Cl)OCCO3	1	-14	94	13	14	5
Cc1cnn(-c2ccc3nnc(-c4ccc(Cl)cc4)n3n2)c1	-14	-7	329*[fluorescence artefact?]	26	7	29
COc1cc2c(cc1NC(=O)COC(=O)C1CC(=O)N(Cc3ccco3)C1)oc1ccccc12 (stereo unspecified)	-20	-32	129	22	32	21
O=C(CN1C(=O)c2ccccc2C1=O)OCN1C(=O)c2ccccc2C1=O	30	8	105	-2	-8	-6
N=C1C(c2ccccc2)=C(O)C2CCc3ccccc3N12 (stereo unspecified)	x	x	73	58*[fluorescence artefact?]	x	21
O=Cc1cn(-c2ccccc2)nc1-c1cc2c(ccc3ccccc32)oc1=O	5	13	230*[fluorescence artefact?]	52*	-13	38
CCOC(=O)c1sc(NC(=O)CSc2nc3c(cc2C#N)CCCCCC3)c(C#N)c1C	-8	6	366*[fluorescence artefact?]	25	-6	37
Cc1cc(-c2nc3c4c5c(sc4[nH]c(=O)n3n2)CCC5)c(C)o1	-4	-1	5	97*[fluorescence artefact?]	1	96*[fluorescence artefact?]
